NFkB SMM = binds human NF-kappa-B p105 on microarray. P19838. Small molecule microarray, anti-His fluorescence binding. hit rate 1.3% among 17,000. AID 624139. calls only;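 active means spot fluorescence over background significantly raised, with a chance value under 7% in all four replicate spots of the compound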;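 further: probe protein is his-tagged human p50 processed subunit at 1 µg/ml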
Target sequence (P19838 1-433 limits assumed): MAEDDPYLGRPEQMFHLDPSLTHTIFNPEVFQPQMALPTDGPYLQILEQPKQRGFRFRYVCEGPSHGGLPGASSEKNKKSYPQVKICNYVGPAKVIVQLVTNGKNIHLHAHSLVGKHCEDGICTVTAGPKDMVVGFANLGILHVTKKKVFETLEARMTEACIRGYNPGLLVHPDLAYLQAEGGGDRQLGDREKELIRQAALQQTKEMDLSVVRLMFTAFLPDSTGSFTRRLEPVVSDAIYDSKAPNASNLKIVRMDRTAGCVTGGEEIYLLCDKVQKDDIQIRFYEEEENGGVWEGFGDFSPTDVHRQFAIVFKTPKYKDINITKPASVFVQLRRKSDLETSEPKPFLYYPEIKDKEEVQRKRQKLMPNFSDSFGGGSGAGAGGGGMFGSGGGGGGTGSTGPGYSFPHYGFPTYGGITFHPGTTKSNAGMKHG
mut p53 SMM = binds human mutant p53 on microarray. hit rate 0.4% among 17,000. small molecule microarray binding, anti-GST fluorescence. calls only. AID 624136;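 active means compounds whose four printed spots each glow above background more than chance allows, each with a p-value under 7%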
Myc binder = binds human c-Myc on microarray; P01106; small molecule microarray, His-c-Myc binding, anti-His fluorescence; calls only; hit rate 1.5% among 17,000;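 active means spot fluorescence over background with P-value below 7% in all four replicate spots, showing protein binding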
STAT3 binder = binds human STAT3 on microarray. P40763. AID 624138. hit rate 0.2% among 17,000. calls only. Small molecule microarray, His-STAT3 binding, anti-His fluorescence;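 active means compounds whose four printed spots each show fluorescence over background unusually high for their array block, chance value under 7%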
Each line names hits and unclear results; the compound was inactive in the other large screens. A selection: hits, their analogues and other compounds. The true share with any hit is near 2.4%.

CC(C)NC(=O)N(C)C[C@H]1OCCCC[C@@H](C)Oc2ccc(NC(=O)Nc3ccc(C(F)(F)F)cc3)cc2C(=O)N([C@@H](C)CO)C[C@H]1C	NFkB SMM active, Myc binder active
CC1OC(OC2C(OC3C(O[C@H]4CC[C@@]5(C)C(CC[C@]6(C)C5CC=C5C7CC(C)(C)CC(O)[C@]7(C)CC[C@]56C)C4(C)C)OC(C(=O)O)C(O)C3O)OCC(O)C2O)C(O)C(O)C1O (some centres undefined)	NFkB SMM active, Myc binder active
C[C@@H]1CN([C@@H](C)CO)C(=O)c2cc(NS(=O)(=O)c3cccs3)ccc2O[C@@H](C)CCCCO[C@@H]1CN(C)C(=O)CCC(F)(F)F	NFkB SMM active
C[C@@H]1CCCCO[C@H](CN(C)C(=O)Cc2ccccc2)[C@H](C)CN([C@@H](C)CO)C(=O)c2cc(NC(=O)Nc3ccc(F)cc3)ccc2O1	STAT3 binder active
c1ccc2[nH]c(CCn3c4c(c5ccccc53)CCCC4)nc2c1	none
C[C@@H]1CN([C@@H](C)CO)C(=O)c2cc(NC(=O)Nc3ccc4c(c3)OCO4)ccc2O[C@H]1CN(C)CC1CCCCC1	NFkB SMM active
COCC(C)NCc1ccc(OC)c(OC)c1OC (centres undefined)	Myc binder active
C=C1CCC2(C(=O)O)CCC3(C)C(=CCC4C5(C)C[C@@H](O)[C@H](O)C(C)(CO)C5CCC43C)C2C1C (some centres undefined)	NFkB SMM active, Myc binder active
CN(CC(N)=O)S(=O)(=O)c1ccc(F)cc1	none
C[C@@H]1CN([C@@H](C)CO)C(=O)c2cc(NC(=O)Nc3ccccc3)ccc2O[C@@H](C)CCCCO[C@H]1CN(C)Cc1ccncc1	Myc binder active
COc1cc(S(=O)(=O)NC2CC(C)(C)NC(C)(C)C2)c(OC)cc1Br	none
Cc1ccc(C(=O)CC(C(=O)O)n2ccc(C)n2)cc1 (centres undefined)	NFkB SMM active, Myc binder active
C[C@@H]1CCCCO[C@H](CN(C)C(=O)Nc2ccccc2)[C@H](C)CN([C@@H](C)CO)C(=O)c2cc(NC(=O)Nc3ccccc3)ccc2O1	none
COC(=O)C1=COC(O[C@@H]2O[C@H](CO)[C@@H](O)[C@H](O)[C@H]2O)[C@@H]2[C@@](C)(O)[C@@H](OC(=O)/C=C\c3ccccc3)C[C@]12O (some centres undefined)	none
C[C@@H]1CN([C@@H](C)CO)C(=O)c2cc(NS(C)(=O)=O)ccc2O[C@@H](C)CCCCO[C@@H]1CN(C)C(=O)Nc1ccc(C(F)(F)F)cc1	STAT3 binder active
COc1cc(C(=O)Nc2cc(-c3nc4ncccc4o3)ccc2C)ccc1OCc1ccc(Cl)cc1	none
COc1ccc(NC(=O)c2ccc(OC(C)C(=O)O)cc2)cc1Cl (centres undefined)	NFkB SMM active
C[C@@H]1CCCCO[C@H](CN(C)C(=O)CCC(F)(F)F)[C@@H](C)CN([C@H](C)CO)C(=O)c2cc(NS(=O)(=O)c3cccs3)ccc2O1	none
CC1(C)C(=O)N=C2c3ccccc3C(=O)C(=O)C21 (centres undefined)	none
CNC[C@@H]1Oc2ccc(NC(=O)C3CC3)cc2C(=O)N([C@H](C)CO)C[C@H]1C	NFkB SMM active, Myc binder active
C[C@H]1CN([C@@H](C)CO)C(=O)Cc2cc(NS(=O)(=O)c3ccc(Cl)cc3)ccc2O[C@H]1CN(C)CC1CCCCC1	none
C[C@H]1CCCCO[C@H](CN(C)Cc2ccncc2)[C@@H](C)CN([C@@H](C)CO)C(=O)c2cc(NC(=O)Nc3ccccc3)ccc2O1	none
C[C@@H]1CCCCO[C@@H](CN(C)Cc2ccccc2)[C@H](C)CN([C@H](C)CO)C(=O)c2cc(NC(=O)Nc3ccc4c(c3)OCO4)ccc2O1	NFkB SMM active
CS(=O)(=O)N(CC(=O)Nc1ccccc1C(=O)O)c1ccc(F)cc1	none
CC(C)=CCC[C@](C)(O[C@@H]1O[C@H](CO[C@@H]2O[C@@H](CO)[C@H](O)[C@H]2O)[C@@H](O)[C@H](O)[C@H]1O)[C@H]1CC[C@]2(C)C1[C@H](O)CC1[C@@]3(C)CC[C@H](O[C@@H]4O[C@H](CO)[C@@H](O)[C@H](O)[C@H]4O[C@@H]4O[C@H](CO)[C@@H](O)[C@H](O)[C@H]4O)C(C)(C)C3CC[C@]12C (some centres undefined)	NFkB SMM active, Myc binder active
COc1cc(-c2nc3sc4c(c3c(=O)[nH]2)CCCC4)cc(Br)c1OCC(=O)O	NFkB SMM active, Myc binder active
O=C(CSc1nnc(-c2cccnc2)n1-c1ccccc1)Nc1ccc(Oc2ccccc2)cc1	none
CCc1cccc(C)c1NC(=O)CSc1nnc(C)n1-c1ccc(F)cc1	none
CC(C)NC(=O)Nc1ccc2c(c1)C(=O)N([C@H](C)CO)C[C@H](C)[C@H](CN(C)S(=O)(=O)c1ccccc1)OCCCC[C@@H](C)O2	none
Cc1ccc(CN2CCN(CCO)CC2)o1	none
O=C1c2ccccc2C(=O)N1CC1CCN(Cc2cccc(OCCO)c2)CC1	Myc binder active
C[C@@H]1CCCCO[C@H](CN(C)C(=O)Nc2ccc(C(F)(F)F)cc2)[C@H](C)CN([C@H](C)CO)C(=O)c2cc(NS(C)(=O)=O)ccc2O1	Myc binder active
COc1ccccc1CN1CC(C(=O)O)CC1=O (centres undefined)	Myc binder active
C[C@@H]1CN([C@H](C)CO)C(=O)c2cc(NC(=O)c3ccncc3)ccc2O[C@@H](C)CCCCO[C@@H]1CN(C)C(=O)Nc1cccc2ccccc12	STAT3 binder active
Cc1ccc(-c2cc(C(=O)NCCN3CCOCC3)c3cccc(C)c3n2)c(C)c1	none
Cc1c(CC(=O)O)c(=O)oc2c(C)c(OCC(=O)O)ccc12	none
COc1cc2c(cc1OC)CN(C(=O)[C@H]1[C@@H]3C(=O)O[C@@H](c4ccccc4)[C@@H](c4ccccc4)N3[C@@H](c3ccc(O)cc3)[C@]13C(=O)Nc1ccc(C#CC4=CCCCC4)cc13)CC2	none
Cc1ccc(CN(CC(=O)O)S(=O)(=O)c2c(C)cc(C)cc2C)cc1	none
COc1ccc(N(CC(=O)O)S(C)(=O)=O)cc1OC	none
CSc1ccccc1NC(=O)C(C)N(c1ccccc1)S(C)(=O)=O (centres undefined)	none
C[C@@H]1CN([C@@H](C)CO)C(=O)c2cc(NC(=O)c3ccncc3)ccc2O[C@@H](C)CCCCO[C@@H]1CN(C)C(=O)Nc1cccc2ccccc12	mut p53 SMM active, STAT3 binder active
COC(=O)c1cccc(COC(=O)c2ccc(NC(=O)c3ccccc3)cc2)c1	none
COc1cc(OC)c(NC(=O)CN2C(=O)c3ccccc3C2=O)cc1Cl	none
C[C@@H]1CCCCO[C@H](CN(C)C(=O)C2CCCCC2)[C@H](C)CN([C@@H](C)CO)C(=O)c2cc(NS(=O)(=O)c3cccs3)ccc2O1	STAT3 binder active
